A short description of assay [1]: qHTS assay for small molecule disruptors of the mitochondrial membrane potential - cell viability (AID 720634; calls by dose curve; note: nearly all actives have a fitted effect of over 20% in size; note: potency is the fitted concentration of half-maximal effect). Put shortly: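 Cells: HepG2, 2,000/well, attached overnight. Compound 1 hr, 37 C/5% CO2. +m-MPI dye, +CellTiter-Glo 30 min RT. Readout: luminescence (ATP).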
In general terms: qHTS replaces the single test concentration by a dilution series.

In assay [2] the target is Glucocorticoid receptor (Homo sapiens) (UniProt P04150). The assay is described as follows: qHTS assay to identify small molecule antagonists of the glucocorticoid receptor (GR) signaling pathway (AID 720692; active = well fitted inhibition curve with a large enough effect in the signal ratio in the repeat runs, not every such curve was filed as active; the % refers to the signal ratio; note: potency is the fitted concentration of half-maximal effect). The method, boiled down: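 HeLa GR-bla cells; cmpd + dex 5 nM final, 18 h 37 C; LiveBLAzer B/G FRET substrate 2 h RT; fluorescence intensity read. Antagonist mode, qHTS.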
Sequence of Glucocorticoid receptor (Homo sapiens) (P04150 whole entry, looked up): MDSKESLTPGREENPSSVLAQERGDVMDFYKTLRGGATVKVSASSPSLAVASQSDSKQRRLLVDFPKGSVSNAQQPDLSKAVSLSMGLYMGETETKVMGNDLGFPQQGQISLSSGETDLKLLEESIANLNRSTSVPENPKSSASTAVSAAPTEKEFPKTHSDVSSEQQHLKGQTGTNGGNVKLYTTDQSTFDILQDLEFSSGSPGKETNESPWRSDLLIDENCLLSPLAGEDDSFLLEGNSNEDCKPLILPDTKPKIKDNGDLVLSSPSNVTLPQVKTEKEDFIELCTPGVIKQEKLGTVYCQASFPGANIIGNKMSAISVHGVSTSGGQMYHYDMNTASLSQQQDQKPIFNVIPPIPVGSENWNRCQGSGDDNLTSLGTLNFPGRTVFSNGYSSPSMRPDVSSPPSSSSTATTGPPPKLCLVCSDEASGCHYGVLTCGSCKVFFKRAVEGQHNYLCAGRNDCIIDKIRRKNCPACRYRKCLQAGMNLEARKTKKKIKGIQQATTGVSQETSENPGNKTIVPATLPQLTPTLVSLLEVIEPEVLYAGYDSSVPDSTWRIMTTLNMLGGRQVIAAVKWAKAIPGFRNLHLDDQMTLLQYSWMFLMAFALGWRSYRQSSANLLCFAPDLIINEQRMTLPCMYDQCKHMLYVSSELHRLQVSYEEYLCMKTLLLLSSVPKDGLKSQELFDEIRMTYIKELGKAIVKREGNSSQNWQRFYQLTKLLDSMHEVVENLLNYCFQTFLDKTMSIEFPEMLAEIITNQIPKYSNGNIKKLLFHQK

Assay [3] can be described thus: qHTS assay for identifying genotoxic compounds that show differential cytotoxicity against isogenic chicken DT40 cell lines with known DNA damage response pathways - Rad54/Ku70 mutant cell line (AID 743015). Note: potency is the fitted concentration of half-maximal effect; nearly all actives have a fitted effect of over 60% in size.
Assay [4] can be described thus: qHTS assay to identify small molecule antagonists of the androgen receptor (AR) signaling pathway - cell viability counter screen (AID 743033; note: nearly all actives have a fitted effect of over 45% in size; note: potency is the fitted concentration of half-maximal effect).
Assay [5] is described as follows: qHTS assay to identify small molecule antagonists of the estrogen receptor alpha (ER-alpha) signaling pathway using the BG1 cell line (AID 743080; calls by dose curve;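 note: BG1 cells stimulated with 17beta-estradiol alongside compound; nearly all actives have a fitted effect of over 25% in size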; note: potency is the fitted concentration of half-maximal effect). The method, boiled down: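 BG1-Luc-4E2 cells (endogenous full-length ER-alpha, stable 4×ERE-luciferase) were starved 5 days in phenol-red-free medium with 10% charcoal-stripped FBS, plated 24 h, then given compound plus 17beta-estradiol for 21.5 h at 37 C; ONE-Glo luminescence read after 30 min.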

The nature of assay [6]: qHTS assay to identify small molecule antagonists of the peroxisome proliferator-activated receptor gamma (PPARg) signaling pathway - cell viability counter screen (AID 743194). Note: nearly all actives have a fitted effect of over 55% in size. Note: potency is the fitted concentration of half-maximal effect. The settings on record: Potency: co-treated with 50 nM rosiglitazone unless noted. Put shortly:
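PPARg-UAS-bla HEK293H cells were plated, rested 5 h at 37 C, then treated with compounds plus rosiglitazone (50 nM final) for 17 h at 37 C; viability was then read by CellTiter-Glo luminescence after 30 min at room temperature.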

Assay [7] can be described thus: qHTS assay for small molecule agonists of the antioxidant response element (ARE) signaling pathway - cell viability counter screen (AID 743203; calls by dose curve; note: nearly all actives have a fitted effect of over 55% in size; note: potency is the fitted concentration of half-maximal effect). Put shortly: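 HepG2 cells carrying ARE-driven beta-lactamase; 2,000 cells/well; 5 hrs plating; compound pinned from DMSO; 16 hrs 37C/5% CO2; CellTiter-Glo added; 30 min RT; luminescence.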
Assay [8] in a line: qHTS assay for small molecule activators of the heat shock response signaling pathway - cell viability counter screen (AID 743209). Note: nearly all actives have a fitted effect of over 50% in size. Note: potency is the fitted concentration of half-maximal effect. Put shortly: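 Luminescence from CellTiter-Glo, added after the beta-lactamase FRET read, gave the viability signal. Cells were HSE-bla HeLa treated with DMSO-dissolved compounds for 5 h at 37 C following overnight plating.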
The target of assay [9] is Peroxisome proliferator-activated receptor delta (Homo sapiens) (UniProt Q03181). The assay is described as follows: qHTS assay to identify small molecule agonists of the peroxisome proliferator-activated receptor delta (PPARd) signaling pathway (AID 743212; calls by dose curve;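 note: HEK293H cells with PPARd UAS beta-lactamase reporter GeneBLAzer system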). Put shortly:
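A PPARd-bla HEK293H line with beta-lactamase under an Upstream Activator Sequence is treated with compounds at 37 C. Substrate loading for 2 h at room temperature precedes the fluorescence measurement.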

Assay [10] is described as follows: qHTS assay to identify small molecule agonists of the farnesoid-X-receptor (FXR) signaling pathway - cell viability counter screen (AID 743218). Note: nearly all actives have a fitted effect of over 45% in size. Note: potency is the fitted concentration of half-maximal effect. The method, boiled down: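 HEK 293T FXR-bla cells; 5 h pre-incubation, 16 h compound exposure at 37 C; LiveBLAzer substrate 2 h RT, then CellTiter-Glo 30 min RT, luminescence.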
Assay [11] in a line: qHTS assay to identify small molecule agonists of the vitamin D receptor (VDR) signaling pathway - cell viability counter screen (AID 743224). Note: nearly all actives have a fitted effect of over 50% in size. Note: potency is the fitted concentration of half-maximal effect. Put shortly: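 Luminescence from CellTiter-Glo, read after 30 min at room temperature, reports viability of VDR-bla cells treated with compounds for 16 h at 37C in the wells used for the beta-lactamase FRET read.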
Assay [12] is described as follows: qHTS assay to identify small molecule antagonists of the vitamin D receptor (VDR) signaling pathway - cell viability counter screen (AID 743225). Note: nearly all actives have a fitted effect of over 50% in size. Note: potency is the fitted concentration of half-maximal effect. Put shortly: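 Cytotoxicity toward the VDR-bla HEK 293T line was scored by ATP-based CellTiter-Glo luminescence, read in the wells already used for the beta-lactamase readout after 16 h compound treatment under 3 nM 1-alpha,25-dihydroxyvitamin D3 stimulation.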

Assay [13] has as its system thyroid hormone receptor (rat, GH3 cells). Put plainly: qHTS assay to identify small molecule agonists of the thyroid receptor (TR) signaling pathway (AID 743066; calls by dose curve).
Assay [14] addresses Peroxisome proliferator-activated receptor gamma (Homo sapiens) (UniProt P37231). Put plainly: qHTS assay to identify small molecule agonists of the peroxisome proliferator-activated receptor gamma (PPARg) signaling pathway (AID 743094; active = well fitted activation curve with a large enough effect in the signal ratio in the repeat runs, not every such curve was filed as active; the % refers to the signal ratio). Put shortly:
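Beta-lactamase FRET fluorescence was the read-out after a 1 h room-temperature substrate step, following 17 h compound treatment at 37C of HEK293H cells expressing a UAS-driven bla reporter responsive to PPARg.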

The target in assay [15] is Glucocorticoid receptor (Homo sapiens) (UniProt P04150). The assay is described as follows: qHTS assay to identify small molecule agonists of the glucocorticoid receptor (GR) signaling pathway (AID 720691; active = well fitted activation curve with a large enough effect in the signal ratio in the repeat runs, not every such curve was filed as active; the % refers to the signal ratio; note: potency is the fitted concentration of half-maximal effect). The method, boiled down: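 Fluorescence intensity from LiveBLAzer B/G FRET substrate (2 h, room temperature) reports beta-lactamase expression driven by the glucocorticoid response element in GR-bla HeLa cells after 18 h compound exposure at 37 C.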

The nature of assay [16]: qHTS assay to identify small molecule antagonists of the peroxisome proliferator-activated receptor delta (PPARd) signaling pathway - cell viability counter screen (AID 743213). Note: nearly all actives have a fitted effect of over 50% in size. Note: potency is the fitted concentration of half-maximal effect. The method, boiled down: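 PPARd-bla HEK293H cells were treated with compounds plus agonist L165041 (300 nM final) for 17 h at 37 C. Viability was then read in the same wells by CellTiter-Glo luminescence after 30 min at room temperature.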

Assay [17] in a line: qHTS assay to identify small molecule antagonists of the glucocorticoid receptor (GR) signaling pathway - cell viability counter screen (AID 720693). Note: nearly all actives have a fitted effect of over 55% in size.
The nature of assay [18]: qHTS assay to identify small molecule antagonists of the estrogen receptor alpha (ER-alpha) signaling pathway - cell viability counter screen (AID 743074; calls by dose curve;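 note: HEK293 cells carrying ER-alpha-UAS-bla reporter stimulated with 17beta-estradiol; nearly all actives have a fitted effect of over 45% in size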; note: potency is the fitted concentration of half-maximal effect).
A short description of assay [19]: qHTS assay to identify small molecule that activate the aryl hydrocarbon receptor (AhR) signaling pathway - cell viability counter screen (AID 743086). Note: nearly all actives have a fitted effect of over 45% in size. Note: potency is the fitted concentration of half-maximal effect. Put shortly:
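HepG2-AhR-luc (HG2L7.5c1) cells, 4000/well, were preincubated 5 h at 37C, exposed to compound in qHTS format for 24 hr at 37C, then given CellTiter-Fluor for 30 min; viability was read as fluorescence in the reporter wells.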

The target in assay [20] is Vitamin D3 receptor (Homo sapiens) (UniProt P11473). The assay is described as follows: qHTS assay to identify small molecule agonists of the vitamin D receptor (VDR) signaling pathway (AID 743222; calls by dose curve). Put shortly:
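VDR-bla cells, 2,000/well; 4 h preincubation 37C; cpd (DMSO) 16 h; LiveBLAzer B/G substrate 2 h RT; fluorescence intensity read.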

Values joined by “and” are separate entries in the source; they are usually repeats but may differ in a detail not shown here. Equal entries are not always repeated. Results filed as inconclusive are left out. Some structures have more than one record in an assay (separate samples or runs), and their calls can disagree. Active and inactive are the calls of the source. Unless noted, calls come from the whole dose curve; as a rule, active = well fitted curve in the direction sought with a large enough effect in the repeat runs; inconclusive = weak or mixed curves; inactive = no such curve, though single readings can be large; an effect the other way counts as inactive or inconclusive.

Sequence of Peroxisome proliferator-activated receptor delta (Homo sapiens) (Q03181 whole entry, looked up): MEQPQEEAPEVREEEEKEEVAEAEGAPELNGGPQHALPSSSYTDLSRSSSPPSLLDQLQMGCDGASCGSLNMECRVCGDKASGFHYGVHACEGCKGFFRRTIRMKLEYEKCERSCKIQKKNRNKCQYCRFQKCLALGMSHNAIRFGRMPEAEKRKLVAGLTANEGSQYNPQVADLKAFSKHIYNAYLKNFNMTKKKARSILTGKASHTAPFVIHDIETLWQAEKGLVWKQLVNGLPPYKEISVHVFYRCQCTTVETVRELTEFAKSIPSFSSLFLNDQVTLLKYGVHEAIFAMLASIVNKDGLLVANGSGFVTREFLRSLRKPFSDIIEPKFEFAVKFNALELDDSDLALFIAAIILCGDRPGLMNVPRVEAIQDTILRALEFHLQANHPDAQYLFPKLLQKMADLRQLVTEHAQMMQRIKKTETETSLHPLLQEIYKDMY
Sequence of Peroxisome proliferator-activated receptor gamma (Homo sapiens) (P37231 whole entry, looked up): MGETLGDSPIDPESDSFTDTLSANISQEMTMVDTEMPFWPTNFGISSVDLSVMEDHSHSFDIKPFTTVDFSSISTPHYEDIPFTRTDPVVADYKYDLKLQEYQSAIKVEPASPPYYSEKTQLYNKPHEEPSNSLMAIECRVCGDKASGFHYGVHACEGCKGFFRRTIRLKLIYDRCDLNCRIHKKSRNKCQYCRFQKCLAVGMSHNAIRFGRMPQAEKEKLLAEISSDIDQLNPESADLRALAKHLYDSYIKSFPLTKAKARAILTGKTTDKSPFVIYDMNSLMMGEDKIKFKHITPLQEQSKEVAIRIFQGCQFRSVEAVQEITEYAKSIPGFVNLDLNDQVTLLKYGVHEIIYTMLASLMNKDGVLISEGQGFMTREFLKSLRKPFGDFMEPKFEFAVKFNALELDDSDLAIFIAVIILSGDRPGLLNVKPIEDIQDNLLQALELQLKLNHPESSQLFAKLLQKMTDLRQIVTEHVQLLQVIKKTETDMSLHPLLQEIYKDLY
Sequence of Vitamin D3 receptor (Homo sapiens) (P11473 whole entry, looked up): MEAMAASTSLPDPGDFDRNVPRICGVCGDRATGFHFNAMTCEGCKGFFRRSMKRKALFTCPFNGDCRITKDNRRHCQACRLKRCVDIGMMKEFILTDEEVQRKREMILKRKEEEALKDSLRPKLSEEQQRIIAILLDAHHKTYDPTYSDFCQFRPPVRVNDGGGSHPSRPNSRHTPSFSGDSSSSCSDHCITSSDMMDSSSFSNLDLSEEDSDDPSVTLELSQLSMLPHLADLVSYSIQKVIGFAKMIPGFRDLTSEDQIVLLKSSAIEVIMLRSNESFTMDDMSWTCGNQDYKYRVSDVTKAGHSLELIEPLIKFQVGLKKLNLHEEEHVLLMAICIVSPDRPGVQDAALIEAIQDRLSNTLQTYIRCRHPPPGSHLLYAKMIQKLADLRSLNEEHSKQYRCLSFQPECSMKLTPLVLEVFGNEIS

Regarding `CC1COC(Cn2cncn2)(c2ccc(Oc3ccc(Cl)cc3)cc2Cl)O1` (stereo not given), the Potency was 2.43 µM (active) in [1]; 43.6 µM (active) in [2]; 2.43 µM (active) in [3]; 21.9 µM (active) in assay [4]; 13.7 µM (active) in [5]; 49 µM (active) in assay [6]. The Potency was 54.5 µM (active) in assay [7], 49 µM (active) in [10], 54.9 µM (active) in assay [11] and 49 µM (active) in assay [12]. Moreover, in assay [8], the Potency result was “inactive”. Moreover, in assay [9], the molecule was called inactive.
Regarding `O=[N+]([O-])c1c(Cl)c(Cl)cc(Cl)c1Cl`, the Potency entry in assay [13], in [5], in assay [14], in assay [7] and in assay [11] was “inactive” each time.
As to `COc1cc(OC)c(OC)cc1C=O`, the Potency entry in [1], in assay [15], in [5], in assay [7] and in [16] was “inactive” each time.
`CCC(C)=O`: in assay [2], the Potency result was “inactive”.
On to `O=C(Nc1ccccc1-c1ccc(Cl)cc1)c1cccnc1Cl`, for which the Potency result in [15], in assay [13], in [5] and in assay [14] was “inactive” throughout.
In the case of `CN1CSC(=S)N(C)C1`, the Potency result in assay [1], in assay [17], in [13], in [18], in assay [14] and in assay [6] was “inactive” in each case. Also, the Potency result in assay [7] and in assay [12] was “inactive” in each case. Besides, the Potency in [15] is 1.94 µM (active); in assay [8] it was “inactive and 1.09 µM (active)”; in assay [16] it was 7.72 µM (active) and 5.48 µM (active); in [10], 4.87 µM (active); in assay [11], 6.13 µM (active) and 3.88 µM (active).
In the case of `COc1ccc(C(c2ccc(OC)cc2)C(Cl)(Cl)Cl)cc1`, the Potency entry in assay [15], in assay [5] and in assay [19] was “inactive” throughout. For the same molecule, the Potency in [2] was 34.5 µM (active); in [3] it was 39.2 µM (active).
Regarding `Cc1cc(C(C)(C)c2ccc(O)c(C)c2)ccc1O`, the Potency is 13.1 µM (active) in assay [2], 37 µM (active) in assay [6], 46.2 µM (active) in assay [7] and 33 µM (active) in assay [11]. The Potency result in [17], in assay [13] and in assay [18] was “inactive” throughout. Further, the call in assay [9] and in assay [20] was inactive.
`CO/C=C(/C(=O)OC)c1ccccc1Oc1cc(Oc2ccccc2C#N)ncn1`: the Potency entry in assay [15], in assay [13] and in assay [8] was “inactive” each time. For the same molecule, the Potency in assay [3] was 0.312 µM (active); in [4], 18.5 µM (active); in assay [18] it was 16.5 µM (active); in assay [19] it was 37.6 µM (active); in assay [11], 5.22 µM (active).
Take `CCc1cccc(C)c1N`: the Potency entry in assay [2] is “inactive”.
For `Clc1ccccc1-c1ccccc1Cl`, the Potency result in assay [15], in assay [17], in assay [4], in [18], in assay [19] and in assay [14] was “inactive” each time. Besides, the Potency result in [7], in assay [8], in [16], in assay [10], in assay [11] and in assay [12] was “inactive” in each case. Moreover, the outcome in assay [9] and in assay [20] was inactive.
In the case of `Cc1cccc(C)c1[N+](=O)[O-]`, in assay [2], the Potency entry is “inactive”.
As for `Nc1ccc(Cl)cc1Cl`, the call in assay [9] was inactive.
As to `Brc1ccc(-c2ccccc2)cc1`, the Potency entry in [2] is “inactive”.

The values above are taken from PubChem BioAssay (Tox21).
